Results filed as inconclusive are left out. Values without a mark were called inactive. Activity calls are given as the source filed them. Calls come from the whole dose curve; as a rule, active = well fitted activation curve with a large enough effect in the repeat runs; inconclusive = weak or mixed curves; inactive = flat fitted curve, though single readings scatter.
Test: A CellTox Green Cytotoxicity Assay to monitor cytotoxicity in HEK293 cells - 24 hour (AID 1224875); note: nearly all actives have a fitted effect of over 45% in size
Settings: CellTox Green fluorescence; series mostly up to 76.8 µM; activity change: at the top concentration
In short: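 Tox21 screen in HEK293: membrane-impermeant cyanine dye fluoresces on binding dead-cell DNA; compound pinned 5 h post-seeding, plates held at 37 C, signal read repeatedly through 40 h.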
% is set by controls: 0 for no effect and ±100 for the full control effect; potency is the fitted concentration of half-maximal effect.

Row | SMILES | activity change | Potency
1 | O=C(O)C[C@H](NC(=O)OCc1ccccc1)C(=O)O | -11.7% | 
2 | CCCCCCCCCI | -12.4% | 
3 | O=C=Nc1ccc(Cl)c(Cl)c1 | 0.0276% | 
4 | O=C1C(=O)c2ccccc2C(O)=C1C1CCC(c2ccc(Cl)cc2)CC1 (centres undefined) | 5.3% [at 35.3 µM, hits give high values] | 
5 | C[C@@H](O)[C@H]1C(=O)N2C(C(=O)O)=C([C@H]3CCCO3)S[C@H]12 | 0.0316% [at 35.3 µM, hits give high values] | 
6 | c1ccc(C[n+]2cccc3ccccc32)cc1 | -1.48% | 
7 | CN(C)CCN1C(=O)c2ccccc2N(C)c2ccccc21 | 5.87% [at 35.3 µM, hits give high values] | 
8 | CC(C)C=O | -3.44% | 
9 | CCC1(CO)COCOC1 | -22.6% | 
10 | Cc1cscn1 | 0.046% | 
11 | C[C@H]1C[C@H](O)c2ccsc2S1(=O)=O | -29.6% [at 35.3 µM, hits give high values] | 
12 | O=C(/C=C/c1ccccc1)OCCc1ccccc1 | 5.26% | 
13 | CC1(C)[C@H](C(=O)O)N2C(=O)C[C@H]2S1(=O)=O | -0.265% [at 35.3 µM, hits give high values] | 
14 | COC(=O)[C@H]1[C@H]2C[C@@H]3c4[nH]c5cc(OC)ccc5c4CCN3C[C@H]2C[C@@H](OC(=O)/C=C/c2ccc(O)c(OC)c2)[C@@H]1OC |  | 16.9 µM (active)
15 | NCCNCCO | -2.9% | 
16 | N#CCc1ccc(Cl)cc1Cl | 4.22% | 
17 | CCCCC(CC)CN (centres undefined) | 2.25% | 
18 | CC(CN(C)C)C(C)(O)Cc1ccc(Cl)cc1 (centres undefined) | -9.7% [at 35.3 µM, hits give high values] | 
19 | C[C@@]12CCC[C@H]1[C@@H]1CC[C@H]3C[C@@H](O)CC[C@]3(C)[C@H]1CC2 | -12.5% [at 35.3 µM, hits give high values] | 
20 | C[C@]1(Cn2ccnn2)[C@H](C(=O)O)N2C(=O)C[C@H]2S1(=O)=O | 1.05% [at 35.3 µM, hits give high values] | 

Row | SMILES | activity change | Potency
21 | Cc1ccccc1N=C(N)Nc1ccccc1C | 0.239% | 
22 | O=C(O)c1ccc(OCCCOc2ccc(C(=O)O)cc2)cc1 | 4.56% [at 35.3 µM, hits give high values] | 
23 | CC1(C)S[C@@H]2[C@H](NC(=O)C(c3ccccc3)S(=O)(=O)O)C(=O)N2[C@H]1C(=O)O (some centres undefined) | -0.338% [at 35.3 µM, hits give high values] | 
24 | NC(=O)c1ccncc1 | -7.22% | 
25 | CO[C@]1(NC(=O)CSC(F)F)C(=O)N2C(C(=O)O)=C(CSc3nnnn3CCO)CO[C@H]21 | -5.76% [at 35.3 µM, hits give high values] | 
26 | CCCCN(CCN(CCCC)C(=O)N1CCOCC1)C(=O)N1CCOCC1 | 0.289% [at 35.3 µM, hits give high values] | 
27 | O=C1CCCCCCCCCCOCCCCO1 |  | 49 µM (active)
28 | C=C(C)C(=O)OCCOCCOC(=O)C(=C)C | 2.87% | 
29 | COC(=O)C1=C(C)NC(C)=C(C(=O)O[C@@H]2CCCN(Cc3ccccc3)C2)[C@@H]1c1cccc([N+](=O)[O-])c1 | -0.298% [at 35.3 µM, hits give high values] | 
30 | CCCCCC[C@@H](O)C/C=C\CCCCCCCC(=O)OCC(O)CO (some centres undefined) | -0.146% | 
31 | Cc1c(C)c2c(c(C)c1OC(=O)CCC(=O)OCCO)CC[C@@](C)(CCC[C@H](C)CCC[C@H](C)CCCC(C)C)O2 | -13.5% [at 35.3 µM, hits give high values] | 
32 | O=C(Cn1ccnc1[N+](=O)[O-])NCCO | 0.9% [at 35.3 µM, hits give high values] | 
33 | Cc1ccccc1S | 6.46% [at 35.3 µM, hits give high values] | 
34 | CC[N+](CC)(CCNC(=O)C(=O)NCC[N+](CC)(CC)Cc1ccccc1Cl)Cc1ccccc1Cl | 14.7% [at 35.3 µM, hits give high values] | 
35 | C=C1CCC2CC1C2(C)C (centres undefined) | -1.23% | 
36 | CCCCCCC(C)(C)C(=O)O | 22.4% | 
37 | Cc1ccc(C(C)(C)O)cc1 | -11.5% | 
38 | CCCCCC#CC(=O)OC | -2.27% | 
39 | CCCCCCCC/C=C\CCCCCCCCO | 1.53% | 

From PubChem BioAssay (Tox21)
